# Screening data deposited in PubChem by The Scripps Research Institute Molecular Screening Center.
# TEAD-YAP inh = TEAD-YAP interaction inhibition; HEK-TIYL cells, TEAD-Gal4/YAP UAS-luciferase luminescence; inhibition, % at 9.12 µM; 640,000 tested, 1.4% active; in the data active = inhibition above about 32%
# GPR151 ag = activators of human GPR151; 650,000 tested, 1% active; PathHunter beta-arrestin GPR151 cells, luminescence; Q8TDV0; activation, % at 11.2 µM; in the data active = activation above about 4.9%
# Target sequence (Q8TDV0 whole entry, looked up): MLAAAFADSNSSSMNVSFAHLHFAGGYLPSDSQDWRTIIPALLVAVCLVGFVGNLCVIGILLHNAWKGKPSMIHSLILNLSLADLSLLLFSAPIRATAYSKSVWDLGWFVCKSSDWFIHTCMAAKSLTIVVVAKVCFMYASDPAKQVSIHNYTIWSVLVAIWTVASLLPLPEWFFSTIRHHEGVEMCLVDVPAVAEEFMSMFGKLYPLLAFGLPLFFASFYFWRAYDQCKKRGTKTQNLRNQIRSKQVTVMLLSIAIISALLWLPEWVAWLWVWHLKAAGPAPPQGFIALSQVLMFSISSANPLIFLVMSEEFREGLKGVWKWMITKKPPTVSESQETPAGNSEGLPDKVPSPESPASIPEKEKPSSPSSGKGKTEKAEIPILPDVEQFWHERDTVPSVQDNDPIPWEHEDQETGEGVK
# FBW7 act = human FBW7 E3 ligase activation, primary screen; Q969H0; AlphaScreen FBW7–phospho-cyclin E peptide binding, activator screen; normalized activity (activation), % at 26.1 µM; 650,000 tested, 0.13% active; AID 1259310; in the data active = normalized activity above about 1.9%;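 note: purified mutant Fbw7 with reduced substrate affinity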
# MITF inh = inhibitors of human MITF. O75030. inhibition, % at 2.6 µM. 650,000 tested, 0.91% active. AID 1259374. AlphaScreen MITF homodimerization, bead proximity signal; in the data active = inhibition above about 50%
# GPR151 confirm = confirmation of human GPR151 activators. shares compounds with GPR151 ag. AID 1508609. activation, % at 11.2 µM. GPR151 PathHunter beta-arrestin cells, luminescence, 90 min; % of EA-reagent control over plate median. 6,700 tested, under 10 active;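 active = mean percent activation across replicates above the confirmation screen cutoff of 4.91%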
# GPR119 counter = counter-screen for GPR151 activators: effect on human GPR119. shares compounds with GPR151 ag. GPR119 PathHunter beta-arrestin cells, luminescence, 90 min; 0 = compound-well median, 100 = enzyme-acceptor control. activation, % at 11.2 µM. 6,700 tested, 0.3% active;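 active = mean percent activation in the counterscreen above 29.09%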;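 note: counterscreen on off-target GPR119 to flag nonselective hits from the GPR151 activator screen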
# Numbers stand for hits; 0 = inactive; - = no result shown. This is a sample that favours compounds with a hit; in the whole collection about 3.5% have one here.
SMILES,TEAD-YAP inh,GPR151 ag,FBW7 act,MITF inh,GPR151 confirm,GPR119 counter
COc1cccc(C=Nc2ccc(C)c(F)c2)c1O,0,5.8,0,0,0,0
CC(C)CCN1CCNC(=O)C1CC(=O)N(C)CCc1cnn(C)c1 (stereo unspecified),0,5.6,0,0,0,0
COc1ccc(/C=N/NC(=O)C(=O)Nc2cccc(Cl)c2)cc1OC,0,7.4,0,0,0,0
CC(=C\c1sc2oc3ccccc3c2[n+]1CCO)/C=C1/Sc2oc3ccccc3c2N1CCO,0,0,0,0,-,-
CCCCCCc1c(C)c2ccc(OC(C)C(=O)OC)cc2oc1=O (stereo unspecified),0,5.7,0,0,0,0
N#C/C(=C\c1ccc(OCC(=O)O)cc1)C(N)=S,0,6.4,0,0,0,0
O=C(NN1C(=O)C2C(c3ccccc3)C=CC(c3ccccc3)C2C1=O)c1ccncc1 (stereo unspecified),0,6.1,0,0,0,0
CC(C)N(C(=O)Cn1cc(SCC(=O)NCC2CCCO2)c2ccccc21)C(C)C (stereo unspecified),0,12,0,0,0,0
c1nnn(CC2CCOCO2)n1 (stereo unspecified),0,14.6,0,0,0,0
COc1cc(-c2cnc3c(NCc4ccncc4)nccn23)cc(OC)c1OC,0,0,0,0,-,-
CCCCNC(=O)C1Cc2ccccc2CN1S(=O)(=O)c1cccs1 (stereo unspecified),0,5.7,0,0,0,0
Cc1ccc2c(c1)cc(CN(CCc1ccccc1)C(=O)N1CCOCC1)c1nnnn12,0,5.2,0,0,0,0
CCNc1nc(NCC)nc(N/N=C/c2ccc(OC)c(OCc3ccccc3)c2)n1,0,0,0,0,-,-
O=C(/C=C/c1ccco1)NCCCc1ccccc1,0,0,0,0,-,-
Cc1cc(C)c2c(c1)CC(C)(C)C(=O)C2=O,0,0,0,0,-,-
Cc1csc(CN(C)C(=O)CC2C(=O)NCCN2CCC(C)C)n1 (stereo unspecified),0,0,0,0,-,-
N#Cc1c(-c2ccc(Cl)cc2)cc(-c2ccccc2)nc1N,0,0,0,0,-,-
Cc1ccc(-n2ncc3c(NCCCn4ccnc4)ncnc32)cc1C,0,0,0,0,-,-
Cc1ccnc(NC(c2ccc(C(C)(C)C)cc2)c2ccc3cccnc3c2O)c1 (stereo unspecified),0,0,0,0,-,-
CCn1c(CNC(=O)c2ccc(OC)cc2)n[nH]c1=S,0,0,0,0,-,-
Cc1ccc(OCCNC(=O)C(=O)Nc2ccccc2F)cc1C,0,5.2,0,0,0,0
CCCCOc1ccc(C(=O)N/C(=C/c2ccc(Cl)cc2)C(N)=O)cc1,0,9.8,0,0,0,0
Cc1cc(C)nc(NC(c2ccco2)c2ccc3cccnc3c2O)n1 (stereo unspecified),0,0,0,0,-,-
O=[N+]([O-])c1ccc2ncnc(N3CCN(Cc4ccccc4)CC3)c2c1,0,0,0,0,-,-
CCOc1ccc(CCNc2nc3ccc(C)cc3n3nnnc23)cc1OCC,0,0,0,0,-,-
SMILES,TEAD-YAP inh,GPR151 ag,FBW7 act,MITF inh,GPR151 confirm,GPR119 counter
CCCCC(C)NC(=O)C1CC(=O)N(c2ccc(OCC)cc2)C1 (stereo unspecified),0,5.5,0,0,0,0
NCCCC[C@@H]1NC(=O)[C@H]2CN(C(=O)NCc3ccccc3)CCN2C1=O,0,0,0,0,-,-
O=C(CCNS(=O)(=O)c1ccc2[nH]c(=O)ccc2c1)NCc1ccccc1,0,8.2,0,0,0,0
Cc1ccccc1-c1nnc2n1N=C(c1ccc(Cl)cc1)CS2,0,6.6,0,0,0,0
CCCc1nc(Nc2nc3ccccc3s2)ncc1C(=O)OCC,0,0,0,0,-,-
COc1cc(-c2cn3c(NC(=O)c4cccs4)c(C)nc3cn2)cc(OC)c1OC,0,5.3,0,0,0,0
CC(C)(C)P(=NC(=S)Nc1ccccc1)(N1CCOCC1)N1CCOCC1,0,0,0,0,-,-
CCOC(=O)c1sc(N2CCc3ccccc32)nc1C,0,0,0,0,-,-
COc1cc(NC(=O)CSc2nnnn2C)cc(OC)c1,0,5.1,0,0,0,0
CN(C)C(=O)c1nc2ccc(Cl)cn2c1CNCc1ccc(-n2cccn2)cc1,0,0,0,0,-,-
COc1ccc(C(=O)N(CCCO)C(C)C(=O)NC2CCCCC2)cc1OC (stereo unspecified),0,5.1,0,0,0,0
COc1cccc(CN2CCN(C(=O)c3cccc(F)c3)CC2)c1,0,0,0,0,-,-
COC(=O)C1=CN(Cc2ccc(F)cc2)C=C(C(=O)OC)C1c1ccc(OCc2ccccc2)c(OC)c1,0,0,0,0,-,-
CCn1cc(CN2CCCC(CNC(=O)c3ccc(-c4ccccc4)cc3)C2)cn1 (stereo unspecified),0,6.0,0,0,0,0
O=C(Cc1ccc2c(c1)CCCC2)Nc1nccs1,0,0,0,0,-,-
Cc1nn(C(=O)COc2ccccc2[N+](=O)[O-])c(C)c1Sc1ccc(Cl)cc1,0,0,0,0,-,-
CCOC(=O)Cn1cc(C=C(C#N)C#N)c2ccccc21,0,0,0,0,-,-
COc1ccccc1NC(=O)N1CCC(C(=O)c2ccc(F)cc2)CC1,0,5.7,0,0,0,0
COc1ccc(NC(=O)COc2ccc3c(=O)c(-c4ccc(F)cc4)coc3c2)cc1,0,5.4,0,0,0,0
Cc1ccc(N2C(=O)c3ccncc3C2=O)cc1,0,0,0,0,-,-
O=C(NCc1ccc2c(c1)OCO2)c1cc(COc2cccc(C(F)(F)F)c2)on1,0,0,0,0,-,-
COc1ccc(NC(=O)Nc2ccc(C(=O)N3CCCCC3)cc2)cc1,0,11.7,0,0,0,0
CC(C)OC(=O)CCC/C=C\C[C@@H]1[C@@H](/C=C/[C@@H](O)CCc2ccccc2)[C@H](O)C[C@@H]1O,-,5.4,-,0,0,0
COc1ccc(OC)c(C2CC(=O)c3c([nH]c(C(=O)OCCSC)c3C)C2)c1 (stereo unspecified),0,0,0,0,-,-
CCc1ccc(-c2nc3cc(NC(=O)c4cccc(C)c4)ccc3o2)cc1,0,8.2,0,0,0,0
SMILES,TEAD-YAP inh,GPR151 ag,FBW7 act,MITF inh,GPR151 confirm,GPR119 counter
CC(CC(=O)Nc1nc2ccc([N+](=O)[O-])cc2s1)c1ccccc1 (stereo unspecified),0,6.5,0,0,0,0
CCOC(=O)N1CCC(NC(=O)c2ccc(N3CC4CC(C3)c3cccc(=O)n3C4)c(NC(=O)c3ccncc3)c2)CC1 (stereo unspecified),0,4.9,0,0,0,0
Cc1cc2c(cc1C)C(c1cccc([N+](=O)[O-])c1)CC(=O)N2 (stereo unspecified),0,0,0,0,-,-
O=C(COC(=O)c1ccc2c(c1[N+](=O)[O-])C(=O)c1ccccc1C2=O)NC1CC1,0,0,0,0,-,-
CCc1c(C(=O)c2ccc(Cl)cc2)oc2ccc3c(C)cc(=O)oc3c12,0,0,0,0,-,-
COc1ccccc1CNS(=O)(=O)Cc1ccc(Cl)cc1,0,0,0,0,-,-
CCOc1ccc2nc(NCCNC(=S)NC)c(C#N)cc2c1,0,0,0,0,-,-
